Measured values as given in PubChem BioAssay AID602429 (Sanford-Burnham Center for Chemical Genomics, 2012).
About 1,200 (0.33%) of roughly 360,000 compounds were called active. Shown is part of a subset that was picked to be rich in actives. A number with no mark means an inactive call. Cut-off read from the data, not from the text of the source: active = inhibition above about 37%; inactive = the rest.

Target: Small ubiquitin-related modifier 1 (Homo sapiens) (UniProt P63165)
Experiment: SUMO1 binding to interaction partners, disruption – biochemical, uHTS, primary screen (AID 602429)
Conditions: SUMO1 binding to a labelled peptide, TR-FRET, 1 h; at 20 µM; hits give high values

Small ubiquitin-related modifier 1 (Homo sapiens), sequence (P63165 whole entry, looked up): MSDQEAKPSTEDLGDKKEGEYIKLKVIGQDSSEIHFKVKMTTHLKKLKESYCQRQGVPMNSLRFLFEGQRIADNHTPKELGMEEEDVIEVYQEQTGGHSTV

Row | SMILES | inhibition
1 | CCn1ncc(Br)c1C(=O)Nc1cc(C)ccc1F | 1.78%
2 | CCCCCCC(=O)Nc1nc(C)c(-c2csc(Nc3cccc(OC)c3)n2)s1 | 40.2% (active)
3 | Cc1nc2ccccc2c(C)c1C(=O)c1ccc(F)cc1 | -0.636%
4 | COc1ccc2[nH]c(=O)c(-c3noc(-c4ccc(F)cc4)n3)cc2c1 | 64% (active)
5 | COc1ccc2[nH]c3c(C)c4cc[n+](C)cc4c(C)c3c2c1 | 61.3% (active)
6 | O=C(c1cccs1)N1CCC(c2nc3ccccc3s2)CC1 | -0.383%
7 | CC(=O)c1c(C)[nH]c(C(=O)CN2C(=O)NC(C)(C)C2=O)c1C | -2.31%
8 | COc1cc(CCN=Cc2ccccc2O)c([N+](=O)[O-])cc1OC | -13%
9 | COc1ccc(C(=O)Nc2cc(C)c(NC(=O)c3ccccc3OC)cn2)cc1 | 40% (active)
10 | CCN(CC)CCCNC(=O)c1cn(C)c2ccc(S(=O)(=O)N(C)C3CCCCC3)cc2c1=O | 5.63%
11 | O=c1c2cc([N+](=O)[O-])ccc2nc2n1CCC2 | -38.3%
12 | CCOC(=O)C1=C(COC(=O)[C@H](C)NS(=O)(=O)c2ccccc2F)NC(=O)NC1C (stereo partly drawn) | 2.53%
13 | CC(=O)c1c(C)[nH]c(C(=O)COC(=O)c2cccc(S(=O)(=O)N(C)c3ccccc3)c2)c1C | 0.686%
14 | Clc1ccc(-n2nnnc2-c2cnc(-c3ccccn3)nc2-c2cccs2)cc1 | -11.8%
15 | CCCn1c(N)c(C(=O)CSc2nnc3n2CCCCC3)c(=O)[nH]c1=O | 8.44%
16 | Cc1noc(C)c1S(=O)(=O)Nc1ccc(C(=O)O)cc1 | 2.25%
17 | COc1ccc2c(CC(=O)Nc3nnc(C4CC4)s3)coc2c1 | -1.1%
18 | O=C(Nc1ccccc1)c1ccccc1NC(=O)C(F)(F)F | -1.22%
19 | COc1cc(Nc2nc3ccc(Cl)cc3n3cnnc23)cc(OC)c1OC | -1.84%
20 | CCCC(C(=O)n1nc(C)cc1C)C(NS(=O)(=O)c1ccc(C)cc1)c1ccccc1 (stereo not drawn) | -1.84%
21 | CC(=O)O[C@H]1CC[C@@]2(C)[C@@H](CC[C@@H]3[C@@H]2CC[C@]2(C)[C@@H](C(C)(C)O)C[C@@H]32)C1 | 1.55%
22 | COc1cccc(CC(=O)N2CCCC(CCC(=O)N3CCN(c4ccccn4)CC3)C2)c1 (stereo not drawn) | -2.38%
23 | O=C(Cc1ccsc1)N1CCN(S(=O)(=O)c2cc(C(F)(F)F)cc(C(F)(F)F)c2)CC1 | 32.3%
24 | O=C(CCS(=O)(=O)c1ccc(Br)cc1)NCCc1ccc(Cl)cc1 | 15.1%
25 | CCCS(=O)(=O)N1CCC(C(=O)NCCCN(C)Cc2ccccc2)CC1 | 3.93%
26 | CCN1CCCC1CNC(=O)c1cc2c(=O)n(C)c3ccccc3c2n1C (stereo not drawn) | 46.4% (active)
27 | O=C(CSc1nc(C2CC2)nc2ccccc12)Nc1ccc2c(c1)OCCO2 | -1.95%

Row | SMILES | inhibition
28 | O=C(CSc1cccc[n+]1[O-])NCCCc1ccccc1 | -1.78%
29 | O=C(Cn1nnc(-c2ccccc2)n1)N/N=C/c1ccc(-c2ccc(Cl)cc2)o1 | 7.31%
30 | CCCc1noc2c1/C(=N\O)CCC2 | 1.7%
31 | COc1ccc(C(=O)OCC(=O)Nc2ccc3[nH]c(=O)[nH]c3c2)c(OC)c1OC | 45.3% (active)
32 | COc1ccc(-c2nnc(SC(C)C(=O)NC3CC3)o2)cc1 (stereo not drawn) | 1.98%
33 | O=C(CCN1C(=O)c2ccncc2C1=O)Nc1ccc2c(c1)OCCO2 | -14.5%
34 | COCCNC(=O)Cn1cc2c(n1)CCCCC2 | 42.7% (active)
35 | Cc1ccccc1C(=O)Nc1cccc(-c2nnc(SCC(=O)O)n2C)c1 | 3.31%
36 | CCN1CCCC1CNC(=O)Cn1cnc2ccc(S(=O)(=O)N3CCC(C)CC3)cc2c1=O (stereo not drawn) | -2.59%
37 | CN1C(=O)c2ccccc2C(C(=O)NCCCN2CCCC2)C1c1c[nH]c2ccccc12 (stereo not drawn) | 3%
38 | Cc1cc(OCCCC(=O)Nc2cc(S(=O)(=O)N3CCOCC3)ccc2N2CCOCC2)ccc1Cl | -3.23%
39 | C=Cc1ccc(C(=O)N2CCCC(CCC(=O)N3CCN(c4ccccn4)CC3)C2)cc1 (stereo not drawn) | 58.2% (active)
40 | O=C(Nc1nnc(SCc2c(Cl)cccc2Cl)s1)C1CCCO1 (stereo not drawn) | 4.7%
41 | C=CC(=O)Nc1ccc(Nc2ccnc(Nc3ccc(N4CCN(C)CC4)cc3)n2)cc1 | 88.3% (active)
42 | O=C(Cn1cc2c(n1)CCCCC2)NCCN1CCOCC1 | -0.24%
43 | Cc1cc(C)c2nc(NC(=O)C3CCCO3)sc2c1 (stereo not drawn) | -1.66%
44 | COc1cccc2c1C(=O)c1c(O)c3c(c(O)c1C2=O)CC(O)(C(C)=NNC(=O)c1ccc(Cl)c(Cl)c1)CC3OC1CC(N)C(O)C(C)O1 (stereo not drawn) | 111% (active)
45 | COc1ccc(S(=O)(=O)N2CCOCC2)c(C)c1C | 0.744%
46 | CCCCn1c(SCc2ncc(-c3ccccc3)o2)nc2cc(S(N)(=O)=O)ccc21 | 0.0839%
47 | COc1ccc(-c2c(-c3ccc(OC)cc3O)nc(C)nc2C(F)(F)F)cc1 | 3.81%
48 | CN(CC(=O)NC1CCN(Cc2ccccc2)CC1)S(=O)(=O)c1ccc(Cl)s1 | 0.847%
49 | O=C(c1cc(-c2ccco2)nc2ccccc12)N(Cc1nnc(-c2ccc(Cl)cc2)o1)C1CC1 | 5.63%
50 | O=C(Nc1ccc(C2CC2(Cl)Cl)cc1)c1cccc([N+](=O)[O-])c1 (stereo not drawn) | -19.7%
51 | O=C(Nc1cccc(-c2nc3ccccc3[nH]2)c1)c1ccc(C(=O)Nc2cccc(-c3nc4ccccc4[nH]3)c2)cc1 | 56.6% (active)
52 | COCCNC(=O)c1ccc2nc(Cc3ccc(OC)c(OC)c3)oc2c1 | 0.593%
53 | O=C(Cn1c(=O)n(Cc2ccco2)c(=O)c2ccccc21)NCC1CCCO1 (stereo not drawn) | 4.85%
